HCMV antiviral: human cytomegalovirus inhibition; HFF cells, HCMV-luciferase reporter, 72 h; hits give low values; activity change, negative = inhibition, % at 57.5 µM; actives 4.5% (n = 410,000); in the data active means activity change below about -60%; inconclusive means no clear call, values can overlap the other calls; inactive means above about -39%
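Human foreskin fibroblasts infected with luciferase-reporter HCMV at MOI 1 PFU/cell, compounds at two doses. Luciferase measured 72 h post infection; normalized to buffer-only basal and Salinomycin (10uM) controls.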
Lassa entry inh: blocks Lassa virus binding to or entry into cells; Lassa virus pseudotype entry inhibition, cell reporter; Potency, µM (top dose mostly 37.9 µM), for the others: at the top dose activity change, negative = inhibition, most hits filed as inhibitors; actives 1.2% (n = 300,000); AID 540256; calls by dose curve; tested in HEK293 cells; further: potency means the concentration at half of the fitted maximal effect; nearly all actives have a fitted effect of over 50% in size
FMDV inh: blocks foot and mouth disease virus; FMDV antiviral cell-based qHTS; actives 1.2% (n = 410,000); Potency, µM (doses to about 57.9 µM), for the others: top-dose activity change, negative = inhibition, actives largely listed as inhibitors; AID 1159524; calls by dose curve; tested in HEK293T cells; further: read-out not given here; potency means the concentration at half of the fitted maximal effect; nearly all actives have a fitted effect of over 45% in size
HCV inhibitor: blocks hepatitis C virus. Huh7.5.1 HCVcc-Cre infection, luciferase reporter, 44 h. Potency, µM (top dose mostly 41.8 µM), for inactives: at the highest dose activity change, negative = inhibition, usual class: inhibitors. actives 3.4% (n = 340,000). AID 651820; active means well fitted inhibition curve with a large enough effect; inconclusive means small, poorly fitted or top-dose-only effect, or another doubt; inactive means no such curve, though single readings can be large or run the other way; further: potency means the concentration at half of the fitted maximal effect
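Reporter virus HCVcc-Cre (~0.5 moi) infects cells exposed to compound; seeding density 1,000 cells/well with 4 h settling beforehand. Luminescence, 15 sec read, taken 44 h post-infection following a 15 min RT substrate incubation.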
Marburg entry inh: inhibitors of Marburg virus binding or cell entry; Marburg virus pseudotyped entry inhibition, cell reporter; Potency, µM (series often up to 37.8 µM), for inactives: at the highest dose activity change, negative = inhibition, actives largely listed as inhibitors; actives 1.8% (n = 300,000); calls by dose curve; tested in HEK293 cells; further: potency means the concentration at half of the fitted maximal effect
Numbers without * were called inactive; [ ] = another dose, or the depositor's remark. Most compounds without a hit are left out; they make up all but 7.9% or so of the library. On the % scale 0 is the no-effect control and ±100 the full control effect.

What do the screens show for `O=C(CCc1nc2cccnc2n1-c1ccccc1)Nc1ccc(Cl)c(Cl)c1`?
HCMV antiviral: inconclusive; Lassa entry inh: 25.4%[46.1 µM]; FMDV inh: inconclusive; Marburg entry inh: -19.8%[46.1 µM]

What do the screens show for `NCc1nc2cccnc2n1Cc1ccccc1Cl`?
HCMV antiviral: 3.5; Lassa entry inh: 13.1%[46.1 µM]; FMDV inh: -19.7%; Marburg entry inh: 3.8%[46.1 µM]

What do the screens show for `O=C(c1cnsn1)N1CCOc2ccc(C(O)C(c3ccccc3)c3ccccc3)cc2C1` (stereo not drawn)?
FMDV inh: -18.2%

Results for C=CCC1(CC=C)CCCN1C(=O)c1cc(COc2ccc(F)c(F)c2)on1 ?
HCMV antiviral: 0.0; FMDV inh: inconclusive; HCV inhibitor: inconclusive

How did C[C@H](CO)N1C[C@H](C)[C@@H](CN(C)CC2CC2)Oc2c(NC(=O)Cc3ccccc3)cccc2C1=O do in these assays?
HCMV antiviral: inconclusive; FMDV inh: 35.9%; HCV inhibitor: 3.16µM*

What do the screens show for `CCOC(=O)c1oc2ccc(S(=O)(=O)n3nc(-c4ccc(OC)cc4)cc3N)cc2c1C`?
HCMV antiviral: -67.2*; Lassa entry inh: 13.3%; FMDV inh: inconclusive; HCV inhibitor: -5.1%; Marburg entry inh: 22.2%

What do the screens show for `CCOC(=O)c1c(-c2ccc(OC)cc2)oc2ccc(O)cc12`?
HCMV antiviral: 2.6; Lassa entry inh: -27.5%; FMDV inh: -14.1%; HCV inhibitor: inconclusive; Marburg entry inh: inconclusive

What do the screens show for `O=C(Nc1ccc(Br)cc1)c1cccc(S(=O)(=O)N2CCc3ccccc32)c1`?
HCMV antiviral: -61.2*; Lassa entry inh: inconclusive; FMDV inh: inconclusive

How did Cc1cc(Nc2ccc(C)c(Cl)c2)nc(N2CCOCC2)n1 do in these assays?
HCMV antiviral: 78.7; Lassa entry inh: inconclusive; FMDV inh: -15.0%; HCV inhibitor: inconclusive; Marburg entry inh: inconclusive

Results for CC(C)C(=O)Nc1ccc(C(=O)N/N=C/c2cc(Br)cc(Br)c2O)cc1 ?
HCMV antiviral: -78.2*; Lassa entry inh: inconclusive; FMDV inh: -13.3%; HCV inhibitor: inconclusive; Marburg entry inh: inconclusive

Results for CCOC(=O)c1nn(-c2ccc(C)c(C)c2)c(=O)c2c(N)scc12 ?
HCMV antiviral: -20.8; Lassa entry inh: -12.8%; FMDV inh: -18.5%; HCV inhibitor: 6.31µM*; Marburg entry inh: -22.4%

What do the screens show for `O=C1c2cccc(OCC(=O)N3CCCc4ccccc43)c2CCN1Cc1ccc(Br)cc1`?
HCMV antiviral: inconclusive; Lassa entry inh: 20.6µM*; FMDV inh: inconclusive; HCV inhibitor: inconclusive; Marburg entry inh: inconclusive

How did COc1ccc(-n2c(=S)[nH]c3cc(C(=O)Nc4ccc(F)cc4)ccc3c2=O)c(OC)c1 do in these assays?
HCMV antiviral: -69.7*; Lassa entry inh: inconclusive; FMDV inh: inconclusive; HCV inhibitor: inconclusive; Marburg entry inh: inconclusive

How did O=[N+]([O-])c1ccc(Sc2nccn2Cc2ccccc2)cc1 do in these assays?
HCMV antiviral: -76.9*; Lassa entry inh: -15.7%; HCV inhibitor: 0.8%; Marburg entry inh: 3.1%

How did O=C(CN1CCCC1c1cccs1)Nc1cccc(S(=O)(=O)N2CCCC2)c1 (stereo not drawn) do in these assays?
HCMV antiviral: -33.3; FMDV inh: -25.0%; HCV inhibitor: 10µM*

What do the screens show for `CCN(CC)c1ccc2cc(-c3nc(-c4cccs4)no3)c(=O)oc2c1`?
HCMV antiviral: -10.5; Lassa entry inh: -1.6%[46.1 µM]; FMDV inh: 23.8%

How did CCOc1nc2cccc(C(=O)OC(C)OC(=O)OC3CCCCC3)c2n1Cc1ccc(-c2ccccc2-c2nn[nH]n2)cc1 (stereo not drawn) do in these assays?
HCMV antiviral: -85.5*; FMDV inh: -8.3%

Results for Cc1cc[n+](CC(=O)c2ccc(NC(=O)c3ccccc3)cc2)cc1 ?
HCMV antiviral: -37.3; FMDV inh: -18.6%; HCV inhibitor: 17.3%

How did FC(F)(F)c1ccc(Nc2cc3c(cn2)ncn3Cc2ccco2)cc1 do in these assays?
HCMV antiviral: -15.2

How did O=C(Nc1ccc(Cl)cc1)Nc1nnc(CSc2ccc(Cl)cc2)s1 do in these assays?
HCMV antiviral: -85.5*; Lassa entry inh: 1.1%[46.1 µM]; FMDV inh: inconclusive; HCV inhibitor: inconclusive; Marburg entry inh: inconclusive

What do the screens show for `COc1ccc(Oc2ccc(/C=C/C(=O)c3cccc(OC)c3)cc2[N+](=O)[O-])cc1`?
HCMV antiviral: inconclusive; Lassa entry inh: inconclusive; FMDV inh: 31.6µM*; HCV inhibitor: inconclusive; Marburg entry inh: inconclusive

Results for CCOc1ccc(N(C(C)C(=O)NCCSc2ccc(Cl)cc2)S(C)(=O)=O)cc1 (stereo not drawn) ?
HCMV antiviral: -10.8; Lassa entry inh: inconclusive; FMDV inh: -2.0%; Marburg entry inh: -10.3%[46.1 µM]

Results for COc1cccc(C2CC(=O)Nc3cc4c(cc32)OCCO4)c1OC(C)C (stereo not drawn) ?
HCMV antiviral: -10.8; FMDV inh: inconclusive; HCV inhibitor: -13.9%

What do the screens show for `CCN(Cc1ccncc1)Cc1ccc2c(c1)CN(C(=O)c1cccc3c(C)c(C)[nH]c13)CCO2`?
FMDV inh: 5.2%

Results for Cc1ccccc1C(=O)Nc1ccc2nc(Nc3cccc(C(F)(F)F)c3)cc(C)c2c1 ?
HCMV antiviral: -12.6; Lassa entry inh: -24.0%[46.1 µM]; FMDV inh: inconclusive

What do the screens show for `NS(=O)(=O)c1ccc(CCNC(=O)c2ccc3c(c2)N(Cc2ccccc2)CCS3)cc1`?
HCMV antiviral: -64.2*; Lassa entry inh: 8.1%[46.1 µM]; FMDV inh: 2.8%; HCV inhibitor: -11.9%; Marburg entry inh: 0.4%[46.1 µM]

How did CC(=O)c1nn(-c2cccc(Br)c2)cc1C(=O)c1ccco1 do in these assays?
HCMV antiviral: 7.5; Lassa entry inh: -2.3%; FMDV inh: -1.2%; HCV inhibitor: -21.7%; Marburg entry inh: 2.4%

How did CC(=O)OCc1cnc(C)c2oc(=O)c(C(=O)Nc3cccc(F)c3)cc12 do in these assays?
HCMV antiviral: 3.1; Lassa entry inh: 0.794µM*; FMDV inh: -6.1%

What do the screens show for `CC(=O)Nc1ccc(NC(=O)Cn2cc3c(n2)CCCCC3)cc1`?
HCMV antiviral: 8.9; Lassa entry inh: 9.0%[46.1 µM]; FMDV inh: -12.0%; Marburg entry inh: 10.9%[46.1 µM]

What do the screens show for `CC1CCCN(S(=O)(=O)c2cc3c4c(c2)CC(=O)N4CCC3)C1` (stereo not drawn)?
HCMV antiviral: -5.8; Lassa entry inh: -5.5%[46.1 µM]; FMDV inh: -16.8%

What do the screens show for `COC(=O)[C@@H]1[C@@H](CO)[C@@H]2Cn3c(cccc3=O)[C@@H]2N1C(=O)c1cnccn1`?
HCMV antiviral: 23.1

What do the screens show for `Cc1cccc(NC(=O)CN2C(=O)C3(SCC(=O)N3c3ccccc3)c3ccccc32)c1` (stereo not drawn)?
HCMV antiviral: 23.1; Lassa entry inh: 31.4%[46.1 µM]; FMDV inh: -4.2%

What do the screens show for `COc1ccc(S(=O)(=O)N(CC(=O)Nc2ccc(S(=O)(=O)N3CCOCC3)cc2)c2ccccc2)cc1`?
HCMV antiviral: -85.0*; Lassa entry inh: inconclusive; FMDV inh: -24.1%; HCV inhibitor: 5.62µM*; Marburg entry inh: inconclusive

What do the screens show for `C[C@H]1CN([C@@H](C)CO)C(=O)c2cc(NC(=O)C3CCCCC3)ccc2O[C@H]1CN(C)C(=O)Nc1ccc2c(c1)OCO2`?
HCMV antiviral: 20.5; FMDV inh: -15.0%; HCV inhibitor: 1µM*
